An excerpt weighted towards active compounds, which were near 5.9% of everything screened.
RORgamma inh: inhibitors of mouse ROR gamma transcriptional activity; Potency, µM (highest dose often 53.6 µM), for the others: at the highest dose activity change, negative = inhibition, usual class: inhibitors; P51450; 310,000 tested, 5.4% active; Drosophila S2 Gal4-RORgamma UAS-luciferase reporter, 20 h; note: % is set by controls: 0 for no effect and ±100 for the full control effect; nearly all actives have a fitted effect of over 60% in size
Target sequence (P51450 whole entry, looked up, the tested form may be a part): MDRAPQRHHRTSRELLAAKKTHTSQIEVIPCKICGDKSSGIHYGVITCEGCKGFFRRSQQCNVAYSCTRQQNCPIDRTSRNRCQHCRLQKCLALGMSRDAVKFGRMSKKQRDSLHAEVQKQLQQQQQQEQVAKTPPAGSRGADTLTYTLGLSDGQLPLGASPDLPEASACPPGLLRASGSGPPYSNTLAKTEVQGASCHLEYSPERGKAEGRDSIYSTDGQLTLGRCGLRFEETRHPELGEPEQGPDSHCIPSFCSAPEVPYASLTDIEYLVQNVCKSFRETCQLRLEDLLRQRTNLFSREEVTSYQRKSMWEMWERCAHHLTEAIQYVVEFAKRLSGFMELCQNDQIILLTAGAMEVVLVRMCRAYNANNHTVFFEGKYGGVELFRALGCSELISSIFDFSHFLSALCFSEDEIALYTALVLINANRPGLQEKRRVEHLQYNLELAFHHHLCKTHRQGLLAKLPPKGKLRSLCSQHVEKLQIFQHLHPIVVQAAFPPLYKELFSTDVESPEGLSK
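Drosophila S2 cells stably expressing Gal4-DBD/mouse RORγ fusion under metallothionein promoter plus UAS-luciferase; compound 1 h, then 700 uM CuSO4 induction for 20 h at ambient temperature; inhibition read as reduced luminescence.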
HEK293 tox: cytotoxicity in counter-screen for GLP-1R inverse agonists. Potency, µM (doses to about 38.3 µM), for inactives: at the highest dose activity change, negative = inhibition, most hits filed as inhibitors. HEK293 cAMP-luciferase reporter cells, luminescence, 24 h. 410,000 tested, 0.13% active. AID 624418;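 note: loss of luciferase light is scored as toxicity; % is set by controls: 0 for no effect and ±100 for the full control effect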
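Luminescence readout: signal drop marks cytotoxicity. Plated cells grew 12 h at 37 °C, 5% CO2, received 23 nL compound for 24 h, then got luciferase reagent, read after 12 min at RT.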
GLP-1R inv ag: GLP-1 receptor (human) inverse agonism; P43220; HEK293 GLP-1R CRE-luciferase, luminescence, 24 h; GLP-1R form is constitutively active; Potency, µM (series often up to 38.3 µM), without a hit: at the top dose activity change, negative = inhibition, actives largely listed as inhibitors; 410,000 tested, 1.6% active; note: % is set by controls: 0 for no effect and ±100 for the full control effect; nearly all actives have a fitted effect of over 55% in size
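Inverse agonists were sought by their lowering of basal cAMP reporter luciferase output in HEK293 cells stably carrying constitutively active human GLP-1R, after 24 h compound treatment.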
GLP-1R agonist: GLP-1 receptor (human) agonism. HEK293 GLP-1R CRE-luciferase, luminescence, 4-6 h; cells express a hypersensitive GLP-1R form. AID 624172. 380,000 tested, 0.007% active. Potency, µM (titrated, usually from 45.6 µM), for the others: at the highest dose activation, actives largely listed as activators; note: % of control where 0% means no effect
VP16 counter: counter-screen for ROR gamma inhibitors: Gal4-VP16 reporter | AID 2546 | 310,000 tested, 3.5% active | Potency, µM (titrated, usually from 53.6 µM), for the others: at the highest dose activity, negative = inhibition, hits mostly inhibitors | Drosophila S2 Gal4-VP16 UAS-luciferase, luminescence, 20 h;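 note: Gal4-VP16 expression switched on by copper sulfate through the metallothionein promoter; % is set by controls: 0 for no effect and ±100 for the full control effect; nearly all actives have a fitted effect of over 50% in size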
Numbers without * were called inactive; ? = inconclusive; . = not tested or not shown; [ ] = another dose, or the depositor's remark. Calls come from the whole dose curve; as a rule, active = well fitted curve in the direction sought with a large enough effect; inconclusive = small, poorly fitted or top-dose-only effect, or another doubt; inactive = no such curve, though single readings can be large; an effect the other way counts as inactive or inconclusive. Potency is the fitted concentration of half-maximal effect.

SMILES	RORgamma inh	HEK293 tox	GLP-1R inv ag	GLP-1R agonist	VP16 counter
CSc1ccc(/C=N\Nc2nncn2N)cc1	-38%	?	?	-5%	?
S=C(Nc1ccccc1)Nc1ccccc1-n1cccc1	4.5µM*	-7%	-8%	5%	16µM*
CCCC(=O)NC(=S)Nc1ccc(C(C)=O)cc1	16µM*	-16%	16%	1%	?
C/C(=N/NC(=O)Cc1cccs1)c1ccco1	-20%	-5%	20%	-1%	-4%
C=C1/C(=C\C=C2/CCC[C@@]3(C)[C@@H]([C@H](C)OCCC(C)(C)O)CC[C@@H]23)C[C@@H](O)C[C@@H]1O	.	.	.	1%	.
CC(C)(C)NC(=O)CN(Cc1cccs1)C(=O)C1COc2ccccc2O1 (stereo not given)	11%	-16%	?	-5%	-3%
c1ccc(-c2cc3ccccc3nc2N2CCCC2)cc1	27%	6%	2.5µM*	-1%	-17%
CCCCCC(O)c1ccc([C@H]2CCC(=O)[C@@H]2CCCCCCC(=O)O)cc1 (stereo not given in full)	4%	.	.	.	-8%
C/C(CC(=O)Nc1ccc(N(C)C)cc1)=N\NC(=O)c1ccccc1O	23%[1.91 µM]	2%	1%	-4%	?
CCOCCCNC(=S)Nc1cc(C)cc(C)c1	6.3µM*	-23%	-24%	4%	10µM*
CCOC(=O)CNc1ncc([N+](=O)[O-])cc1C#N	7%	-4%	25%	0%	3%
CC1(C)CC(N=c2cc(-c3ccccc3)oc3ccc(Cl)cc23)CC(C)(C)N1	?	-25%	3.5µM*	-3%	?
C/C(=N\NC(=O)c1cc(C2CC2)nc2ccccc12)c1ccc(C)s1	-30%	?	-20%	3%	-3%
Cc1ccc(C)c2sc(N3CCN(C(=O)C(C)(C)C)CC3)nc12	.	5%	?	.	.
CC1NC(=S)N(Cc2ccccc2)C1=O (stereo not given)	4%	-14%	?	9%	-10%
COc1ccccc1C(=O)N1CCC(c2c[nH]c3ccccc23)(c2c[nH]c3ccccc23)CC1	.	4%	?	.	.
Cc1[nH]c2ccc(C(=O)N3CCN(c4ccccc4F)CC3)cc2c1C	.	-1%	?	.	.
O=C(c1cc(-c2ccc(Cl)cc2Cl)on1)N1CCCC1	8.9µM*	0%	?	2%	10µM*
CCn1c(=N)n(CC(=O)C23CC4CC(CC(C4)C2)C3)c2ccccc21	4µM*	3%	?	-3%	8.9µM*
CO[C@H]1COC(=O)C/C=C\[C@H](C)[C@@H](OC)COC(=O)C/C=C\[C@@H]1C	-14%[10 µM]	.	.	.	-15%[10 µM]
CCOC(=O)N/N=C1/C[C@@H](O)[C@@H](O)[C@@H]2[C@@H]3C(=O)N(C(C)(C)C)C(=O)[C@H]3CC[C@@H]12	-1%[10 µM]	.	.	.	7%[10 µM]
CCOC(=O)C1=C(C)NC2=C(C(=O)CC(C)(C)C2)C1c1cccc(C)n1 (stereo not given)	-4%	86%	-9%	-2%	-21%
Cc1cccc(N2CCN(C(=O)c3ccc(CS(=O)Cc4ccc(Cl)cc4)o3)CC2)c1C (stereo not given)	17%	-20%	10µM*	13%	-9%
CCCCC[C@H]1CN(CCc2ccccc2)C(=O)[C@@H]1CC(=O)NCc1ccc(OC)cc1	43%	-26%	?	3%	2%
C[C@@]12CCC[C@H]1[C@@H]1CC[C@H]3C[C@@H](O)CC[C@]3(C)[C@H]1CC2	.	.	.	4%	.
SMILES	RORgamma inh	HEK293 tox	GLP-1R inv ag	GLP-1R agonist	VP16 counter
COc1ccc(C(O)c2nc3ccccc3n2C)cc1OC (stereo not given)	-35%	-15%	0%	0%	6.3µM*
N#Cc1cc2c(nc1SCc1nc3ccccc3[nH]1)CCC2	10µM*	.	.	.	11µM*
Cc1ccc2c(c1)-c1c(cnc3cc(-c4ccc(Cl)cc4)nn13)CO2	.	4%	4%	1%	.
Cc1cccc(C)c1N1CCN(CCn2c(=S)[nH]c3ccccc3c2=O)CC1	10µM*	0%	20%	8%	?
CCCSc1nnc(Sc2nnnn2-c2ccccc2)s1	1.6µM*	?	?	-19%	-28%
CNC(=S)N/N=C/c1ccc(-c2ccc(Cl)c([N+](=O)[O-])c2)o1	4.5µM*	3%	5%	17%	3.5µM*
CC(=O)OC[C@H]1O[C@@H](O/N=C(\C)CCN2CCCCc3nc(C)c(C)cc32)[C@H](OC(C)=O)[C@@H](OC(C)=O)[C@H]1OC(C)=O	-1%[10 µM]	.	.	.	7%[10 µM]
Cc1ccc(C)c(NC(=O)Nc2cc3c(cc2N2CCCCC2)n(C)c(=O)n3C)c1	.	-12%	-11%	.	.
C=CCN1CN(Cc2ccco2)CNC1=S	13µM*	5%	7%	-1%	?
O=C1CCCC1C(O)c1ccc2ccccc2c1 (stereo not given)	-9%	.	.	.	-7%
CCCCCCCCCCOC(=O)Cn1c(COc2ccc(OC)cc2)[n+](C)c2ccccc21	?	?	?	1%	6.3µM*
O=c1[nH]c2ccc(Cl)cc2c(O)c1-c1ccccc1	1%	-8%	4%	-17%	-10%
Nc1ccc(C(=O)N2N=C(c3ccc(F)cc3)CC2(O)C(F)(F)F)cc1 (stereo not given)	?	-11%	?	19%	-23%
CCN1c2ccccc2-c2nc3ccccc3n2C1c1cccs1 (stereo not given)	13µM*	7%	?	-5%	?
Cc1ccc(-c2cc(NC(=O)CCl)n(-c3ccccc3)n2)cc1	6.3µM*	?	?	1%	5µM*
CC(C)C[C@H](NC(=O)c1nc[nH]c1C(=O)NCCCCCNC(=O)OC(C)(C)C)C(=O)OC(C)(C)C	3.2µM*	0%	?	-3%	7.1µM*
COc1ccc(C(=O)N(Cc2ccc(N(C)C)cc2)Cc2ccco2)cc1Cl	.	-11%	?	.	.
O=C(COc1ccc(/C=N/NS(=O)(=O)c2ccccc2)cc1)Nc1cccc(Cl)c1	?	-16%	10µM*	0%	-15%
COc1ccc(CCC(=O)N2c3ccccc3N=C(c3ccc(C(F)(F)F)cc3)C2C(=O)NC(C)C)cc1 (stereo not given)	.	1%	-9%	.	.
COC(=O)N/N=C/c1cc([N+](=O)[O-])cc(Br)c1O	11µM*	?	-10%	-1%	?
O=C(NC(=S)N1CCN(C/C=C/c2ccccc2)CC1)c1c(F)cccc1F	1.3µM*	?	-17%	2%	2.8µM*
COc1ccc(NC(=O)CSc2nnc(-c3nonc3NC(C)=O)n2C)cc1Cl	.	15%	3%	.	.
